Compounds without any hit were thinned out: in the full panel of roughly 83,000, 20% have a hit.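 Single-dose data. Exposure time 48 hours. Values below 10 considered active.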 Values without a mark were called inactive. Calls of active or inactive are those of the source.
The compounds below were run on M14 melanoma (assay: NCI-60 one-dose screen, 48 h (100 = growth as untreated, 0 = no growth, -100 = all killed)). Conditions: 10 µM unless noted.
Experimental: Growth inhibition of the M14 human tumor cell line is measured as a screen for anti-cancer activity. Cells are grown in 96 well plates and exposed to the test compound for 48 hours. Compounds are tested at a single concentration, which is 10^-5 M for most compounds. The reported endpoint is percent growth (GI% or GIPRCNT), where numbers from 0 - 100% represent growth inhibition, and numbers from -100% - 0 represent cell death. For example, a value of 40 represents 60% growth inhibition. A value of 0 means no net growth occurred over the course of the experiment. A value of -40 indicates 40% of cells at the beginning of the experiment died by the end of the experiment. A value of -100 means all cells are dead at the end of the experiment.
NCI-60 Human Tumor Cell Lines Screen was performed using the standard one-dose NCI protocol, which is described in more detail at https://dtp.cancer.gov/discovery_development/nci-60/default.htm.
Compounds with GIPRCNT values below 10 were considered active. Activity score was based on GIPRCNT using the following formula: […]
Score is 0 for GIPRCNT values of 100 or above, 50 for GIPRCNT values of 0, and 100 for GIPRCNT values of -100.
`CC(C)[C@@]12C[C@@H](OC(=O)C3CO3)[C@@](C)(O1)[C@@H]1CC[C@@H](C)[C@H]1[C@@H]2OC(=O)/C=C/c1ccccc1` (stereo not given in full) gave a growth of 101%.
`O=C(N/N=C/c1ccc([N+](=O)[O-])cc1)c1ccccc1Nc1ccnc(C(F)(F)F)c1` gave a growth of 101%.
`O=C(CCl)Nc1ccc2c(c1)C(=O)c1ccccc1C2=O` was tested, and the growth was -31.6% (active).
`CN1C(=O)N(C)C2C1NN=c1s/c(=C\c3ccc(Br)cc3)c(=O)n12` (stereo not given) showed a growth of 32.8%.
In the case of `Fc1ccc(-c2nc(-c3ccc(-c4nc5ccc(F)cc5[nH]4)cc3)no2)cc1`, the growth was 62.3%.
With `O=C1OCC2=C1C(c1ccccc1)c1cc3c(cc1N2CCO)CCC3` (stereo not given) the growth was -15.1% (active).
`C=C(C)[C@@H]1CC[C@]2(C(=O)O)CC[C@]3(C)[C@H](CC[C@@H]4[C@@]5(C)C[C@@H](CC#Cc6ccc(C(C)=O)s6)[C@H](O)C(C)(C)[C@@H]5CC[C@]43C)[C@@H]12` gave a growth of 76%.
With `O=C1CCCN1C1CCN2CCCc3cccc1c32` (stereo not given) the growth was 100%.
`c1csc(-c2cnc3nonc3n2)c1` showed a growth of 89.4%.
Work on `COc1cccc(-c2nc3sccn3c2-c2ccnc(NCCN3CCCN(C)S3(=O)=O)n2)c1` yielded a growth of 29.2%.
`Clc1cccc(CNc2c3ccccc3nc3ccccc23)c1` gave a growth of 35.5%.
`CC(=O)NC1C(O[C@H]2C[C@H]3[C@@H]4CC=C5C[C@@H](O)CC[C@]5(C)[C@H]4CC[C@]3(C)[C@H]2[C@H](C)C(=O)CCC(C)C)OCC(O)C1O` (stereo not given in full) was tested, and the growth was -22.2% (active).
In the case of `CCN(CC)c1ccc2c(cc1=O)[C@@H](NC(C)=O)CCc1cc(OC)c(OC)c(OC)c1-2`, the growth was -0.777% (active).
`CCOC(=O)c1cc(N)nc2ccccc12` showed a growth of 108%.
`CC(C)CCSc1nc(-c2ccc(F)cc2)c(C#N)c(N2CCCCC2)n1` showed a growth of 99.2%.
With `COc1cc2ncnc(Nc3ccc(S(=O)(=O)Nc4cc(C)on4)cc3)c2cc1OCCCN1CCN(c2ccc([N+](=O)[O-])cc2)CC1` the growth was 98.4%.
Compound `CCOC(=O)c1ccc(NC(=O)CSC(N)=O)cc1` has a growth of 94.8%.
`CCN1C(=O)N(CC)C2C1NN=c1s/c(=C\c3ccc(Br)cc3)c(=O)n12` (stereo not given) was tested, and the growth was 7.42% (active).
In the case of `CN(C)CC(=O)c1ccc2cc(Br)c3ccccc3c2c1`, the growth was 77.2%.
For `COc1ccc2nc(-c3ccc(-c4noc(-c5ccc(Cl)cc5)n4)cc3)[nH]c2c1`, the growth was 42.9%.
Compound `COc1cc(OC)c(C(=O)/C=C/c2cccc(OC(C)=O)c2)cc1CC=C(C)C` has a growth of 87.6%.
Work on `CCCCOc1nc2ccc(C)cc2cc1/C=C/C(=O)/C=C(O)/C=C/c1cc2cc(C)ccc2nc1OCCCC` yielded a growth of 98.4%.
With `Cn1c(=O)c2c(nc(N/N=C/c3ccccc3Cl)n2C)n(C)c1=O` the growth was 103%.
`O=C(O)CSc1ccc(NCc2oc(CO)cc(=O)c2O)cc1` gave a growth of 74.6%.
`COc1ccc(-c2cnnn2-c2nonc2-n2cccc2)cc1` was tested, and the growth was -2.06% (active).
In the case of `COc1ccc(-n2nc(C(=O)Nc3ccc(F)cc3)nc2-c2cc(OC)c(OC)c(OC)c2)cc1`, the growth was 110%.
Work on `O=C(Nc1ccccc1)c1cc2ccccc2s1` yielded a growth of 75.5%.
Work on `O=C1N(Cc2ccccc2Cl)c2ccccc2C12NN=C(c1ccccc1)S2` (stereo not given) yielded a growth of 58.3%.
`COc1cnc2c(c1)C(=O)c1c-2n(CCCN2CCN(C)CC2)c(=O)c2cc(Cl)ccc12` was tested, and the growth was -54.4% (active).
`CC(=O)CC(c1ccc([N+](=O)[O-])cc1)c1c(O)c2ccccc2oc1=O` (stereo not given) was tested, and the growth was 102%.
Compound `CCCCOC(=O)c1cc(O)c(O)c(O)c1` has a growth of 84.1%.
`CN1CCCN(CCNc2nccc(-c3c(-c4cccc(O)c4)nc4sccn34)n2)S1(=O)=O` was tested, and the growth was -0.122% (active).
`C[N+](C)(C)CCCCCCCCCC[N+](C)(C)C` was tested, and the growth was 97.1%.
`Nc1cc(C(=O)O)cc(C(=O)O)c1` was tested, and the growth was 98.9%.
With `COc1cc(C2C(C#N)=C(N)Oc3cc4c(cc32)OCO4)cc2c1OCO2` (stereo not given) the growth was -2.77% (active).
In the case of `N#Cc1ccc(-c2ccc(-c3cccs3)o2)cc1F`, the growth was 87.7%.
`C[N+](C)(C)CC(=O)N/N=C\c1ccco1` was tested, and the growth was 111%.
In the case of `CCN(CC)CCCCCCCCNc1c2ccc(Cl)cc2nc2ccc(OC)cc12`, the growth was -82.4% (active).
In the case of `Cc1ccc([C@H]2c3[nH]c4ccccc4c3C[C@H]3C(=O)N(CCCCCCC(=O)NO)CC(=O)N23)cc1`, the growth was 43.6%.
For `O=S(=O)(Cc1ccc(Cl)cc1Cl)c1ccc(Cl)cc1`, the growth was 9.79% (active).

Source: PubChem BioAssay (NCI)
